Bioassay records: PubChem, The Scripps Research Institute Molecular Screening Center
In the library only some 3.4% were active in any assay of this set; here they are far more common.
TEAD-YAP inh = TEAD-YAP interaction inhibition, primary screen, TEAD-YAP interaction inhibitor project, luminescence, HEK-TIYL cells; TEAD-Gal4/YAP UAS-luciferase luminescence; inhibition, % at 9.12 µM; 1.4% of 640,000 active; AID 1259422, 2018; in the data active means inhibition above about 32%;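 further: 0% = median of test compound wells and 100% = reference inhibitor wells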
MITF primary = MITF inhibitors, primary screen, biochemical, AlphaScreen, human | inhibition, % at 2.6 µM | AlphaScreen MITF homodimerization, bead proximity signal | AID 1259374, 2018 | Microphthalmia-associated transcription factor (Homo sapiens), O75030 | 0.91% of 650,000 active; in the data active means inhibition above about 50%;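 further: 0% = vehicle wells with protein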
GPR151 ag = activators of human GPR151, primary screen, cell-based, PathHunter beta-arrestin, luminescence; G-protein coupled receptor 151 (Homo sapiens), Q8TDV0; PathHunter beta-arrestin GPR151 cells; activation, % at 11.2 µM; 1% of 650,000 active; in the data active means activation above about 4.9%;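 further: 0% = median of compound wells and 100% = cells with positive control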
FBW7 act = FBW7 E3 ligase activators, primary screen, biochemical, AlphaScreen, human. 0.13% of 650,000 active. normalized activity (activation), % at 26.1 µM. AlphaScreen FBW7–phospho-cyclin E peptide binding, activator screen. AID 1259310, 2017; in the data active means normalized activity above about 1.9%;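 further: purified mutant Fbw7 with reduced substrate affinity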
GPR151 conf act = GPR151 activators, triplicate retest, confirmation, cell-based, PathHunter beta-arrestin, luminescence. activation, % at 11.2 µM. 6,700 tested, under 10 active. GPR151 PathHunter beta-arrestin cells, 90 min; % of EA-reagent control over plate median. shares compounds with GPR151 ag;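 active means mean percent activation across replicates above the confirmation screen cutoff of 4.91%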
GPR119 counter = GPR119 activators in beta-arrestin cells, counter-screen for GPR151 activator project, cell-based, PathHunter beta-arrestin, luminescence, triplicate | shares compounds with GPR151 ag | 90 min; 0 = compound-well median, 100 = enzyme-acceptor control | activation, % at 11.2 µM | 0.3% of 6,700 active;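 active means mean percent activation in the counterscreen above 29.09%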;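 further: counterscreen on off-target GPR119 to flag nonselective hits from the GPR151 activator screen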
* = called active by the depositor; nt = no result given.

SMILES	TEAD-YAP inh	MITF primary	GPR151 ag	FBW7 act	GPR151 conf act	GPR119 counter
CCOc1ccc(/C=N/NC(=O)C(O)c2ccccc2)c(O)c1 (centres undefined)	-6	9	5.8*	0	1	6
O=S(=O)(NNC(=S)NCC1CCCO1)c1cc(Cl)ccc1Cl (centres undefined)	3	6	-1	0	nt	nt
COc1ccccc1-n1c(=S)sc2c(=O)n(-c3ccccc3)c(SCC(=O)NC3CCCCC3)nc21	-4	16	6.0*	0	-1	-20
Cc1cc([N+](=O)[O-])ccc1NC(=O)Cc1ccc(F)cc1	8	-7	0	0	nt	nt
O=C1CN(S(=O)(=O)c2cccc(Cl)c2Cl)c2ccccc2N1	-8	-2	6.8*	0	1	1
COC(=O)c1cc(-c2ccc3c(c2)OCO3)no1	-11	-9	1	0	nt	nt
Cc1ccc(Cl)cc1N1CCN(CC(O)COc2ccc(F)cc2)CC1 (centres undefined)	5	15	0	0	nt	nt
CCc1nccn1S(=O)(=O)c1ccc(OC)c2ccccc12	4	-466	6.8*	0	0	2
COc1ccc(CCNc2ccnc(Nc3cc(OC)c(OC)c(OC)c3)n2)cc1	28	13	4	0	nt	nt
C/C(=N/O)c1ccc(NC2=C(N3CCCC3)C(=O)c3ccccc3C2=O)cc1	9	-2	5.9*	-1	0	4
COCCn1nnnc1C(c1cc2cccc(C)c2[nH]c1=O)N1CCCCCC1 (centres undefined)	7	6	0	0	nt	nt
COCCOC(=O)/C(C#N)=C/c1ccc(Sc2nccn2C)c([N+](=O)[O-])c1	-4	4	0	0	nt	nt
O=C(CSc1nc2c(sc(=S)n2-c2ccccc2)c(=O)n1-c1ccccc1)NC1CCCCC1	1	-7	0	0	nt	nt
c1ccc(Cn2cc(-c3ncoc3-c3ccnc(Nc4ccc(N5CCOCC5)cc4)c3)cn2)cc1	45*	13	6.0*	0	0	-3
COc1ccc(/C(O)=C2/C(=O)C(=O)N(CCN3CCOCC3)C2c2ccc(C(C)(C)C)cc2)cc1 (centres undefined)	3	10	7.0*	0	-1	-5
CN(c1ccccc1)S(=O)(=O)c1nnc(NC(=O)c2ccccc2F)s1	6	9	10*	0	1	0
COc1cc(CNc2ncc(-c3ccccc3)n2C)ccc1O	-8	27	0	0	nt	nt
CCCCOC(=O)c1ccc(NC(=O)c2ccc(C3CCCCC3)cc2)cc1	33*	0	7.2*	0	0	1
Cc1ccc(C(=O)Nc2nnc(S(=O)(=O)N3c4ccccc4CC3C)s2)cc1 (centres undefined)	-3	-4	5.6*	0	0	-2
O=C1C(=O)N(CCN2CCOCC2)C(c2cccnc2)/C1=C(/O)c1ccc(Br)cc1 (centres undefined)	-5	2	-1	0	nt	nt
COc1ccc(O)c(/C=N/NC(=O)CNc2cccc(C)c2)c1	8	-2	0	0	nt	nt
C=CCN(c1ccc(C(=O)OCC)cc1)S(C)(=O)=O	-6	1	4.9*	0	0	-3
O=S(=O)(O/C=C/c1ccccc1)c1ccccc1	19	4	0	0	nt	nt
O=C(NCCCc1ccncc1)C1CC12CCN(C(=O)c1cc(-c3ccccc3)no1)CC2 (centres undefined)	6	17	6.1*	1	1	5
CN(C)c1ccc(C(=S)N2CCOCC2)cc1	0	-3	9.7*	0	0	-7
SMILES	TEAD-YAP inh	MITF primary	GPR151 ag	FBW7 act	GPR151 conf act	GPR119 counter
COc1ccc(OCC(=O)Nc2nc3ccccc3[nH]2)cc1	-23	-11	3	0	nt	nt
Cc1cccc(NC(=O)c2nc(S(C)(=O)=O)ncc2Cl)c1	-19	7	-1	0	nt	nt
CC(=O)Nc1ccc(Nc2ncnc3nc(N4CCc5ccccc5C4)[nH]c23)cc1	-6	7	-2	1	nt	nt
COc1ccc(N2C(=O)CC(NC34CC5CC(CC(C5)C3)C4)C2=O)cc1 (centres undefined)	8	-8	5.5*	0	0	-5
Cc1ccc(NC(=O)CSCC(=O)Nc2ccccc2F)cc1	-3	-5	2	0	nt	nt
O=C(CCCCCNC(=O)c1ccccc1)N/N=C/c1ccccc1O	10	13	9.6*	0	1	11
C/C(CC(=O)Nc1cc([N+](=O)[O-])ccc1C)=N\NC(=O)C(=O)NCCO	-8	-4	8.3*	0	0	9
CCN(CC)C(=O)C1CCCN(c2nc(Nc3ccccc3)nc(N(CC)CC)n2)C1 (centres undefined)	2	3	5.7*	0	-1	-12
CCC(C)NC(=O)CN(c1cccc(C(F)(F)F)c1)S(C)(=O)=O (centres undefined)	3	-3	0	0	nt	nt
